Source: the supplement of paper PMC11732987, “Enantioselective OTUD7B fragment discovery through chemoproteomics screening and high-throughput optimisation” (Communications Chemistry, 2025)

Experiments:
Assay in all cases: log2 ratio of Biotin-Ahx-Ub-VS probe labelling (fragment/DMSO); higher = less target engagement (more negative = stronger competition), active = hit call of the paper (q ≤ 0.05, log2 ratio ≤ -1)
Conditions in all cases: compound concentration: 200 uM; treatment time: 3 h
USP19 = biological target: T1, USP19 (UniProt O94966)
T1 sequence (whole entry): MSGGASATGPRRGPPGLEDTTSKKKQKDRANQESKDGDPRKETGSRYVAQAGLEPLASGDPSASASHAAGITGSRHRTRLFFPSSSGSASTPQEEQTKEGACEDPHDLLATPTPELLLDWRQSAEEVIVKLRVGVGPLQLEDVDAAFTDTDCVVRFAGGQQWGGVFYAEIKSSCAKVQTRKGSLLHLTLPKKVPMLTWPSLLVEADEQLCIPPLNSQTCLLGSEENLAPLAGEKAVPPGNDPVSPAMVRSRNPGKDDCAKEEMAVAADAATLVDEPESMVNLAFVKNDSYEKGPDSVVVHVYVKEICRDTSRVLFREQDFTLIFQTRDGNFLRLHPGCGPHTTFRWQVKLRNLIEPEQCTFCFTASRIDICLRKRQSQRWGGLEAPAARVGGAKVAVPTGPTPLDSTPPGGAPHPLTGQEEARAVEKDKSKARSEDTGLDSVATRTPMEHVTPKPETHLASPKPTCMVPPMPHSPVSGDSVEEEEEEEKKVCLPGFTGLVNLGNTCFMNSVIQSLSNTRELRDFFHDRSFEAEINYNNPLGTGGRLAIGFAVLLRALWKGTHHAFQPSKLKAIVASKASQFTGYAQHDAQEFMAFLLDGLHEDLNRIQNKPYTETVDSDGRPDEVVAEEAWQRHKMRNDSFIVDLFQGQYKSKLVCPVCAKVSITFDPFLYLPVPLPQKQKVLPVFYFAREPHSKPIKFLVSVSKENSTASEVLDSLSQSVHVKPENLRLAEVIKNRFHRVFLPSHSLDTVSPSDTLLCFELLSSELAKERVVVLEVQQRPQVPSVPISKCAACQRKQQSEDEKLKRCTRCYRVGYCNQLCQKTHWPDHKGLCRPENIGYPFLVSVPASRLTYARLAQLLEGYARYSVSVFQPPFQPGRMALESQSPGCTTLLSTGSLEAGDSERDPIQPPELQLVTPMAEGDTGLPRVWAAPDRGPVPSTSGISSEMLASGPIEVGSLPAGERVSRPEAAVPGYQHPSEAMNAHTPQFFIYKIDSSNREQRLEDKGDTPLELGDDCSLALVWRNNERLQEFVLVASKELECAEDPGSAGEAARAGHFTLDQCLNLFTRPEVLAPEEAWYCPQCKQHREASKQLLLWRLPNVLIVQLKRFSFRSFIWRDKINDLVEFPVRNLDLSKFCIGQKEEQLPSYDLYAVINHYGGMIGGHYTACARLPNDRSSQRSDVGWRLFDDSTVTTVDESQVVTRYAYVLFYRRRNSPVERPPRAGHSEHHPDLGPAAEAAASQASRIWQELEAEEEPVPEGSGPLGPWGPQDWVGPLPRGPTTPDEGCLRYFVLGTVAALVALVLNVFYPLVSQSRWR
Outline: (§1)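 The table lists average log2 ratios of fragment over vehicle, from an unpaired t-test on global-median-normalised Spectronaut label-free quantities. Proteins with ≥2 unique peptides were used. Samples were HEK293T lysate (495 µg) treated in triplicate with fragment at 200 µM or vehicle for 3 h, then with Biotin-Ahx-Ub-VS (0.5 µM final) for 1 h, with labelled DUBs NeutrAvidin-enriched and run by diaPASEF LC-MS/MS.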

USP22 = biological target: T2, USP22 (UniProt Q9UPT9)
T2 sequence (whole entry): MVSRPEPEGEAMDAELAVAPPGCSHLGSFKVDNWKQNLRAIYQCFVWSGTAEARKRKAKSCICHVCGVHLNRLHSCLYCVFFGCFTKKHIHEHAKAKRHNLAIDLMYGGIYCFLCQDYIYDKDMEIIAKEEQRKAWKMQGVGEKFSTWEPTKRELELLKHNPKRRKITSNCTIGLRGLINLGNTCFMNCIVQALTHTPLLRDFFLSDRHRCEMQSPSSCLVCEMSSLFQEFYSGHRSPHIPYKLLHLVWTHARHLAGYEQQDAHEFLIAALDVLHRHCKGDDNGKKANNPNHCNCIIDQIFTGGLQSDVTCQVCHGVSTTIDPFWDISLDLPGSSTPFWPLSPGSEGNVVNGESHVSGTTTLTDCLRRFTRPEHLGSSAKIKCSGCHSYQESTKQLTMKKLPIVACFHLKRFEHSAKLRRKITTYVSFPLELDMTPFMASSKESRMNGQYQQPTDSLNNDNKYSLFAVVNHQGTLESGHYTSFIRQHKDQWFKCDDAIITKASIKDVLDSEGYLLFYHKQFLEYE
Outline: as §1

USP24 = USP24 (UniProt Q9UPU5)
Outline: as §1

USP25 = biological target: T3, USP25 (UniProt Q9UHP3)
T3 sequence (whole entry): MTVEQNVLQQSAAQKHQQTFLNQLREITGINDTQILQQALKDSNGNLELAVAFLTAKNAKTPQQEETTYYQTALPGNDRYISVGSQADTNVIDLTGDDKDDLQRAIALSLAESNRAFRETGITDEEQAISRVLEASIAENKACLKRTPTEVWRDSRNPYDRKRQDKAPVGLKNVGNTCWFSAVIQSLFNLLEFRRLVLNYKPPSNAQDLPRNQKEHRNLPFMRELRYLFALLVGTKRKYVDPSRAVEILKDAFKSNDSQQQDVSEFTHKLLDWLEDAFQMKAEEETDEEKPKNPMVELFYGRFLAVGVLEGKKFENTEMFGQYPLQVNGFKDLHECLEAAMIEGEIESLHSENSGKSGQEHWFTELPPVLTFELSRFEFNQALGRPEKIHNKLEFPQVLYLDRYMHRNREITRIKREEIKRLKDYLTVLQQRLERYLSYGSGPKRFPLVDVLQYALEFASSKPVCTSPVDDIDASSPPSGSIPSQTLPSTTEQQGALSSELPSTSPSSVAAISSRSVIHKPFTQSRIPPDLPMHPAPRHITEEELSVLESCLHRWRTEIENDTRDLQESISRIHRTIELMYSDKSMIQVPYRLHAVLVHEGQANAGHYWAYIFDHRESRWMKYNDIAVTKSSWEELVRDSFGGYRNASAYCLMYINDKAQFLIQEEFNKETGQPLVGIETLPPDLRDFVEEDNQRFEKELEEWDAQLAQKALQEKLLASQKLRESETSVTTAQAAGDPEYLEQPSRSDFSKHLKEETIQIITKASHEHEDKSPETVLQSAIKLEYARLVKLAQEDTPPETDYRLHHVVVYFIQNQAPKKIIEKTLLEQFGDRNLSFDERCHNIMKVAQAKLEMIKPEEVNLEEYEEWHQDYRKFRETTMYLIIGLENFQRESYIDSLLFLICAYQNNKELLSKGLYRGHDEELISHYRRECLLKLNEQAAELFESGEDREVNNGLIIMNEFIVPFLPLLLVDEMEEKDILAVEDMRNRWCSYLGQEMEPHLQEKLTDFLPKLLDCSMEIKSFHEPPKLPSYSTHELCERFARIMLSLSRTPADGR
Outline: as §1

USP28 = biological target: T4, USP28 (UniProt Q96RU2)
T4 sequence (whole entry): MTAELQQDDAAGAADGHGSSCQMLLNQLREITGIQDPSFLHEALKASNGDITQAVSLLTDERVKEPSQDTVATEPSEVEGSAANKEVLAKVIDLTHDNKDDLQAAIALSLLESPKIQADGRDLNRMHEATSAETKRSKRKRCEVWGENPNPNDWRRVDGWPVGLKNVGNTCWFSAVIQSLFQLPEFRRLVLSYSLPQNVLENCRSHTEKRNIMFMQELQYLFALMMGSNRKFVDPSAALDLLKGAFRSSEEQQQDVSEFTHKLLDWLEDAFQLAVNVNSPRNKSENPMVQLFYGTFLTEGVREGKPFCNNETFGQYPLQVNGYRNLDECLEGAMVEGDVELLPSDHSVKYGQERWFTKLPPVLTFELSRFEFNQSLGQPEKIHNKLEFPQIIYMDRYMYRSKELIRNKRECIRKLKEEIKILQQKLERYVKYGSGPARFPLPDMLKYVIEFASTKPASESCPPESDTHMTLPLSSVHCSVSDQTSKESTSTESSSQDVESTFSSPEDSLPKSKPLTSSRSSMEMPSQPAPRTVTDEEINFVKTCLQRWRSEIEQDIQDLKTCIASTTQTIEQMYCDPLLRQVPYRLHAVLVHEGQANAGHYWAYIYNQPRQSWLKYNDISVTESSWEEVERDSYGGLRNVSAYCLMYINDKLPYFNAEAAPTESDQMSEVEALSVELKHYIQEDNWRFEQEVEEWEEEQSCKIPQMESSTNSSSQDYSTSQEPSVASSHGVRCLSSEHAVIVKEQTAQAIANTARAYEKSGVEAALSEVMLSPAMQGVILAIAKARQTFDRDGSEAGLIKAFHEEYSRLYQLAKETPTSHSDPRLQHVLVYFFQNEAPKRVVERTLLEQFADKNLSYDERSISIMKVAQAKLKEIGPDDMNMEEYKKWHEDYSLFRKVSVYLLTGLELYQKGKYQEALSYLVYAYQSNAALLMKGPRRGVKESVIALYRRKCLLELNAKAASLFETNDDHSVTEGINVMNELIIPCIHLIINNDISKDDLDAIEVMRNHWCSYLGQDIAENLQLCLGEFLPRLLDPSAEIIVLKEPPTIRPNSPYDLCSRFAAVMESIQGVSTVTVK
Outline: as §1

Measured: log2 ratio of Biotin-Ahx-Ub-VS probe labelling

Sequence of USP24 (Q9UPU5 whole entry): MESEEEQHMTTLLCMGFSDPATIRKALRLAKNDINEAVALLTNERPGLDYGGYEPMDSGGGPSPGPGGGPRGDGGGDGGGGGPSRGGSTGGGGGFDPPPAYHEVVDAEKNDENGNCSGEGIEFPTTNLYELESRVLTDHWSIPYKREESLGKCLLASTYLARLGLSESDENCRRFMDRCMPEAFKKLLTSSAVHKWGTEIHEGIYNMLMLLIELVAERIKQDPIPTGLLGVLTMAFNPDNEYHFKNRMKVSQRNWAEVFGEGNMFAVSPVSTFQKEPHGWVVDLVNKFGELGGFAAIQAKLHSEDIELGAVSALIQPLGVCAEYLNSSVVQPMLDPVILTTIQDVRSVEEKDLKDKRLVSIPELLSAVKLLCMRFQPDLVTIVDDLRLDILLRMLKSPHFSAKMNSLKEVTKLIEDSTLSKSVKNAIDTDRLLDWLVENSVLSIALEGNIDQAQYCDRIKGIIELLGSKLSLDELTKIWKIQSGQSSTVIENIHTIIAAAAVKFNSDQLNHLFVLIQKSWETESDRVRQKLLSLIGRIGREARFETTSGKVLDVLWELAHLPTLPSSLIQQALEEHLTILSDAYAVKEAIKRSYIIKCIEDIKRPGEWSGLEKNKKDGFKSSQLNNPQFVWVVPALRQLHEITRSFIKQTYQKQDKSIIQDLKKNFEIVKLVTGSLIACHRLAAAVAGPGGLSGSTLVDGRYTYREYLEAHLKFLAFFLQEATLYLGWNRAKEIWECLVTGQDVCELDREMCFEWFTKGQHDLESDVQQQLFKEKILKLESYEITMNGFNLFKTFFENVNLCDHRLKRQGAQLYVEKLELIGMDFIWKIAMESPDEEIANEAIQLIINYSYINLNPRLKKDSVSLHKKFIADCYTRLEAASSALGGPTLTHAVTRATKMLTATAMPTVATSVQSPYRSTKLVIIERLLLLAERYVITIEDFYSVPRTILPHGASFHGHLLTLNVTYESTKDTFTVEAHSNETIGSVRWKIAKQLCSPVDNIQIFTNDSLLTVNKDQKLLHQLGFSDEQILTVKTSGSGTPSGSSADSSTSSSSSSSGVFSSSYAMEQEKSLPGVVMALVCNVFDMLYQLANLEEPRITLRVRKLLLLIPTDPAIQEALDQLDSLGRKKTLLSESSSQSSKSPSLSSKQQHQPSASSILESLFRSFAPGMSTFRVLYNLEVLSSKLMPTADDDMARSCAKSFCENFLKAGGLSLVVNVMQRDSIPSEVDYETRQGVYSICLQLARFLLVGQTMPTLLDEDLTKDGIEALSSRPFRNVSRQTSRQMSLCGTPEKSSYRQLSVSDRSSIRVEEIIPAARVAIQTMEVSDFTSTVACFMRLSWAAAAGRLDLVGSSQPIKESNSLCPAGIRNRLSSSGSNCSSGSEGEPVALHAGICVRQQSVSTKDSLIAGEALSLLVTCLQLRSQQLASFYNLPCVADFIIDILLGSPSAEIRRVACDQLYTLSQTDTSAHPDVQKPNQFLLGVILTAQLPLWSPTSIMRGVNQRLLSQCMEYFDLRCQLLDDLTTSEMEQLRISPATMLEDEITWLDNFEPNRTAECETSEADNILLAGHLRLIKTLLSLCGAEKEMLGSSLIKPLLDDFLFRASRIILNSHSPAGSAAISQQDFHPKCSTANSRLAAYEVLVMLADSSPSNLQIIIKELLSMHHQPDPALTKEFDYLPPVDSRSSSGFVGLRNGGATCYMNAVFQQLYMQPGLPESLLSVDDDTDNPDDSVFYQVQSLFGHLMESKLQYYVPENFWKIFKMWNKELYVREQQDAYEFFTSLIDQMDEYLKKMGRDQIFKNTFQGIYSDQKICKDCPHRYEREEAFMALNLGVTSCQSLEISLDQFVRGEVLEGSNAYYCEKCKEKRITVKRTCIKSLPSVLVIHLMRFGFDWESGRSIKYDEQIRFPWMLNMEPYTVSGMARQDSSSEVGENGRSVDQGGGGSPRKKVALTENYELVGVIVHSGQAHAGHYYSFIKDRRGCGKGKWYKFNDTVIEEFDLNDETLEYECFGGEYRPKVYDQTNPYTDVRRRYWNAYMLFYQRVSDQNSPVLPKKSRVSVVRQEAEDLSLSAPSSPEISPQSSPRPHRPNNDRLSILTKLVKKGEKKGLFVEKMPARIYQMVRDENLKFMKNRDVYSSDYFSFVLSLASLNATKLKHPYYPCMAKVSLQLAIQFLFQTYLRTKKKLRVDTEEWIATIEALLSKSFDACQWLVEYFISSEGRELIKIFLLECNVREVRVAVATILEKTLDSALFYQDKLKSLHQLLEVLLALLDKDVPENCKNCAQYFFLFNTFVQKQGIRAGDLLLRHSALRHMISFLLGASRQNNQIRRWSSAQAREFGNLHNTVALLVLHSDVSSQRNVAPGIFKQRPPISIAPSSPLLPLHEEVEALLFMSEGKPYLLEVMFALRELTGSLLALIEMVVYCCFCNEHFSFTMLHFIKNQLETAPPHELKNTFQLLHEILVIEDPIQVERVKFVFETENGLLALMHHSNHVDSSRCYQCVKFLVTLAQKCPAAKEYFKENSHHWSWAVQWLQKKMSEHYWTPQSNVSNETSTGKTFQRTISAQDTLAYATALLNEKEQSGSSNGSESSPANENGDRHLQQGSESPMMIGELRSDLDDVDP

O=C(CCl)N1CCOCC1C1CC1 (stereo not given)
inactive: USP19 -0.0224 | USP22 0.0159 | USP24 -0.173 | USP25 -0.127 | USP28 -0.304
